Laboratory results from PubChem BioAssay.
Where “and” joins values, the source holds several entries; their conditions need not be identical. Equal values may be shown once. Results filed as inconclusive are left out. For part of these data: Potency and affinity values are given separately. Some compounds were tested as several samples or in several runs, with calls that do not always agree. Calls of active or inactive are those of the source. Unless noted, how the calls were made is not given here.

Columns and labels:
[1] = biological target: ATP-dependent translocase ABCB1 (Homo sapiens) (UniProt P08183); assay: P-glycoprotein substrate transport blockade – cell-based (AID 377; in the data active means fluorescence slope change above about 50%); settings: MDR1-expressing cells, fluorescent substrate accumulation slope; stronger effect = higher value; concentration not given here
[2] = blockers of polyQ-driven CASP3 activation – cell-based (AID 1583); settings: polyglutamine-induced caspase-3 activation, cell assay; stronger effect = higher value;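 tested at 10 µM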
[3] = yeast 75Q aggregation reduction – 75Q-TubU reporter (AID 1593); settings: Yeast 75Q polyglutamine aggregation reporter
[4] = restoration of touch response, mutant HTT neurons – whole organism, C. elegans mechanosensory neurons, N-terminal huntingtin (AID 1599); settings: C. elegans polyQ-huntingtin mechanosensory neurons, stronger effect = higher value
[5] = blockers of cytochrome c efflux from mitochondria – biochemical, purified mitochondria (AID 1603); settings: stronger effect = lower value;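 further: mouse liver mitochondria challenged with calcium chloride; signal normalized to the plate average as 100%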
[6] = polyglutamine aggregate formation blockers (AID 1604); settings: polyglutamine-induced protein aggregation inhibition assay; stronger effect = higher value; tested at 2.5 µM
[7] = glutamate transport activators, MN-1 cells, MN-1 cell line (AID 1612); settings: MN-1 motor neuron cells, stronger effect = higher value;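 further: tested at 1 µM final; 0% = mean of DMSO vehicle wells on each plate; positive means more glutamate uptake than control and negative means less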
[8] = GFP-Q80 aggregate reduction, neuronal-like cells, cell-based, NGF-treated PC12, GFPQ80 (AID 1614); settings: PC12 NGF-treated GFP-polyQ80 inclusion reduction;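 further: lower means fewer inclusions and 0 means no inclusions at all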
[9] = 75Q-TubH aggregate inhibition, S. cerevisiae, yeast (AID 1616); settings: S. cerevisiae 75Q-TubH polyglutamine aggregation suppression; stronger effect = higher value
[10] = P. berghei load reduction in hepatocytes – cell-based, HepG2, luciferase luminescence, HepG2 viability, primary screen (AID 624349; in the data active means parasite load remaining mostly below about 12%, no sharp cut-off; inactive means mostly above about 10%;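 further: 100% = mean of DMSO negative control wells on the same plate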); settings: P. berghei liver stage in HepG2, luciferase luminescence, concentration not given here; parasite load remaining: stronger effect = lower value; viability: measured here: HepG2 viability without parasites
[11] = viability loss with induced miR-34 in A549 – imaging, A549 dox-inducible miR-34, nuclei and caspase counts, primary screen (AID 1347080;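 active means compounds whose cell count with miR-34 switched on is under 0.7 times the count with it off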); settings: A549 miR-34 inducible, Hoechst nuclei count, 48 h
[12] = selective SMN2 exon splicing luciferase activators – cell-based, SMN2/SMN1 luciferase reporters (AID 1598); settings: SMN2 vs SMN1 luciferase splicing reporter cells, at 10 µM; SMN1 luciferase ratio: measured here: SMN1 luciferase reporter average; SMN2 luciferase ratio: measured here: SMN2 luciferase reporter average, stronger effect = higher value; SMN2/SMN1 luciferase ratio: stronger effect = higher value
[13] = liver-stage malaria parasite load reduction – cell-based, known kinase inhibitor set, luminescence, hepatoma host viability (AID 624392); settings: Plasmodium liver stage in hepatoma cells, luciferase luminescence, concentration not given here; liver cell % of control: measured here: host liver cell viability; parasite % of control: stronger effect = lower value;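 further: infected cells incubated roughly two days before readout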
[14] = MELAS cybrid and Rieske KO viability enhancers – cell-based, MELAS cybrids, Rieske KO mouse fibroblasts, CellTiter-Glo, primary screen (AID 1508586;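 active means mean z-score across replicates of 1.96 or higher in either the MELAS or the Rieske mutant cell line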;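 further: z relative to plate mean and SD of compound and empty wells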); settings: low glucose
[15] = rescue of PC12 cells from polyQ htt toxicity – LDH release (AID 1610); settings: PC12 mutant huntingtin toxicity, final LDH at 4 uM, stronger effect = lower value
[16] = compounds altering viability of human ES cells (AID 493140); settings: human embryonic stem cell survival screen; stronger effect = higher value;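 further: cells exposed to compounds for four days before counting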
[17] = biological target: Mitogen-activated protein kinase 7 (Homo sapiens) (UniProt Q13164); assay: Gal4-ERK5 driven luciferase induction – cell-based, HTS, primary screen (AID 1508626;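 active means luciferase signal above three times the same-plate solvent-only control wells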;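 further: luciferase driven by Gal4-ERK5 fusion binding five Gal4 sites before minimal TATA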); settings: HeLa Gal4-ERK5 transactivation, 18 h, at 5 µM, stronger effect = higher value
[18] = biological target: NAD(+) hydrolase SARM1 (Homo sapiens) (UniProt Q6SZW1); assay: blocking NAD cleavage by SARM1 SAM-TIR – cell lysate, NAD-Glo luminescence (AID 1508614;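 active means compound whose remaining NAD level is above about 45 nM, limit read from the data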); settings: SAM-TIR HEK293T lysate NADase, at 1 µM, stronger effect = higher value
[19] = stronger effect = lower value, cell number ratio, induced over uninduced
[20] = measured here: relative caspase fold change +Dox/-Dox
[21] = measured here: total cells with miR-34 induction, stronger effect = lower value
[22] = measured here: total cells without miR-34 induction
[23] = MELAS cybrid survival, CellTiter-Glo 48 h, stronger effect = higher value
[24] = Rieske KO mouse fibroblast survival, CellTiter-Glo 72 h

Sequence of NAD(+) hydrolase SARM1 (Homo sapiens) (Q6SZW1 whole entry, looked up): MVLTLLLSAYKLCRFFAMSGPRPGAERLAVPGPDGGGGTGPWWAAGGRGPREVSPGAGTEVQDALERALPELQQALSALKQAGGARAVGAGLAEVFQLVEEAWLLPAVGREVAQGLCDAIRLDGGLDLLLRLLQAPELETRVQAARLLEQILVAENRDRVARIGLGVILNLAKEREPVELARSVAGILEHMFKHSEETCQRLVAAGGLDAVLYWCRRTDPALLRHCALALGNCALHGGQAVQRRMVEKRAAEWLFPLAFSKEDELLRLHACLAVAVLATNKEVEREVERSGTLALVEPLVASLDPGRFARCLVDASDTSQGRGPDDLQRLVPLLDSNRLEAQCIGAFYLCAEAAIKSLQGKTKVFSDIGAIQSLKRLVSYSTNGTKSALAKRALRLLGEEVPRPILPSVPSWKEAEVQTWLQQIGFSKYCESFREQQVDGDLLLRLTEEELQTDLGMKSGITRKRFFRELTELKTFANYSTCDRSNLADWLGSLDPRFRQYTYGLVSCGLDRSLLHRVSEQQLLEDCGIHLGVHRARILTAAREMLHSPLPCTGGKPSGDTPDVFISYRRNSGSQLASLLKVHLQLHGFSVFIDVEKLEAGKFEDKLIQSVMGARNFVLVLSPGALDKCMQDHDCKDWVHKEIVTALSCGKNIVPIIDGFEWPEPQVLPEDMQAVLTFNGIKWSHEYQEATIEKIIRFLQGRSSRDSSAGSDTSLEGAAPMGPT
Sequence of Mitogen-activated protein kinase 7 (Homo sapiens) (Q13164 whole entry, looked up, the tested form may be a part): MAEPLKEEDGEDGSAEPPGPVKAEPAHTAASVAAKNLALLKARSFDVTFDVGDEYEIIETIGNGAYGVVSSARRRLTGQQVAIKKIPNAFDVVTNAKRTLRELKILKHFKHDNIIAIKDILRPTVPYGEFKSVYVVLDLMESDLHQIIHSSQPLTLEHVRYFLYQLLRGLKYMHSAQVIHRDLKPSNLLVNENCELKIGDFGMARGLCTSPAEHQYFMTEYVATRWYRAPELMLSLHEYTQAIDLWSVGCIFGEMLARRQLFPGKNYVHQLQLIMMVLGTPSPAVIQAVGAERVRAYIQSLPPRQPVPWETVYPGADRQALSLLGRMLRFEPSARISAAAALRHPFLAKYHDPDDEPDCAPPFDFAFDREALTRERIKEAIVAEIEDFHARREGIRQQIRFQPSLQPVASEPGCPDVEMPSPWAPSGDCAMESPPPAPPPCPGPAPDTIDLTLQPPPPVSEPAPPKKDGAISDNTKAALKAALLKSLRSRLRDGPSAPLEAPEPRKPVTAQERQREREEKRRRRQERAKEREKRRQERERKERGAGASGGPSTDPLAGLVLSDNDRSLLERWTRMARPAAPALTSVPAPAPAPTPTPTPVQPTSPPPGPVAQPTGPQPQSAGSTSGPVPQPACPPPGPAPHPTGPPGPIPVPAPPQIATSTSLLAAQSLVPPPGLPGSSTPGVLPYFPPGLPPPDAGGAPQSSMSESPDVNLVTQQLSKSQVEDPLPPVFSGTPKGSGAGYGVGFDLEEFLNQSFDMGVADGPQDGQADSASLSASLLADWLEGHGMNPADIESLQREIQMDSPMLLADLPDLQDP
Sequence of ATP-dependent translocase ABCB1 (Homo sapiens) (P08183 whole entry, looked up): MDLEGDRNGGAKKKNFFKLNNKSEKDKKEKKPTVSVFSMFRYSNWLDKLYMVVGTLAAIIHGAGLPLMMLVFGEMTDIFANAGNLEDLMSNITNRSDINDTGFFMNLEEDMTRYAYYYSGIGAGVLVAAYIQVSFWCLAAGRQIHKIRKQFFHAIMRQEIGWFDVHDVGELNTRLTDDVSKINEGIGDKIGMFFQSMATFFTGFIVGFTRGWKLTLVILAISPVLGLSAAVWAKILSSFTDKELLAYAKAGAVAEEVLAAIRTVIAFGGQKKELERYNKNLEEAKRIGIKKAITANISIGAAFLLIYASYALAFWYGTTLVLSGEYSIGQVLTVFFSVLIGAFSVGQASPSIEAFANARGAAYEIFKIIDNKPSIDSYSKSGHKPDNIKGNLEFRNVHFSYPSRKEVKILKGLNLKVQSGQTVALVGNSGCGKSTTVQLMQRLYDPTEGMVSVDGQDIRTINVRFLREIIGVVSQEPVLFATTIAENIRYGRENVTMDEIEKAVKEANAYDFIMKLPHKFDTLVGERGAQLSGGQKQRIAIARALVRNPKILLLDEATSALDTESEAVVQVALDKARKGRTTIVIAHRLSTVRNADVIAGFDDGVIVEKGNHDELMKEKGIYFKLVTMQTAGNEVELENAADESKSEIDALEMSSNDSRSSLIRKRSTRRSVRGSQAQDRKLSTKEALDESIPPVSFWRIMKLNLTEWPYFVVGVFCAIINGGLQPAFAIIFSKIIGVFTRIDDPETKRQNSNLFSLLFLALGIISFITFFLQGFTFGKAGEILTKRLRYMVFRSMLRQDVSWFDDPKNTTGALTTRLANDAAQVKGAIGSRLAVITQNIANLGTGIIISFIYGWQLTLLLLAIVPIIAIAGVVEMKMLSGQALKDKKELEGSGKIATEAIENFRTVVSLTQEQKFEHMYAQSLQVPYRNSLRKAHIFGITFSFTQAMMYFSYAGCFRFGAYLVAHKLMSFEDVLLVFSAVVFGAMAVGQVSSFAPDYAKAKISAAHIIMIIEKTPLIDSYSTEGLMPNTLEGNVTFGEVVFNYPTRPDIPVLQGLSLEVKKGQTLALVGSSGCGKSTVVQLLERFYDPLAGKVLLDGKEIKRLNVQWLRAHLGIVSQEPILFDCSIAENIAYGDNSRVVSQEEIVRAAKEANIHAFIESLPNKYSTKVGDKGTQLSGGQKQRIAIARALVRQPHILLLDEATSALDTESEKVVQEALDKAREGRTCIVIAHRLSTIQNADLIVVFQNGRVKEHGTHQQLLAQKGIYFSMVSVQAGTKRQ

CC[C@]12CCCN3CCc4c(n(c5ccccc45)[C@](O)(C(=O)OC)C1)[C@@H]32
fluorescence slope change [1]: 15.4% (inactive)
inhibition [2]: 18.7%
score [3]: 1.6
rescue above control [4]: 4.14
cytochrome c release ratio [5]: 1.05
inhibition of aggregation [6]: 27%
glutamate uptake change [7]: -2.93%
inclusion score [8]: 2.5
aggregation suppression score [9]: 1.32
parasite load remaining [10]: 112% (inactive) and 81.9% (inactive) and 58.4% (inactive)
viability [10]: 102% and 72.1% and 74.9%
fold change [11, 19]: 0.786 (inactive)
fold change [11, 20]: 1.26
cell count [11, 21]: 7940
cell count [11, 22]: 10100

O[N+]1=CC=CCC1=S.On1ccccc1=S.[Zn]
score [3]: 0.07
SMN1 luciferase ratio [12]: 0.04
SMN2/SMN1 luciferase ratio [12]: 1.77 (active)
SMN2 luciferase ratio [12]: 0.08
rescue above control [4]: 16
cytochrome c release ratio [5]: 1.27
inhibition of aggregation [6]: 0%
glutamate uptake change [7]: -74.2%
aggregation suppression score [9]: -0.0147
parasite load remaining [10]: -0.27% (inactive) and -0.08% (inactive)
viability [10]: 2.62% and 0%
fold change [11, 19]: 0.416 (active)
fold change [11, 20]: 2.93
cell count [11, 21]: 79
cell count [11, 22]: 190

O=C1NC(=O)C(=Cc2cccc(C(F)(F)F)c2)S1
liver cell % of control [13]: 81.5% and 80.8% and 97.3%
parasite % of control [13]: 0.631% (inactive) and 2.17% (inactive) and 7.31% (inactive)
fold change [11, 19]: 0.809 (inactive)
fold change [11, 20]: 0.469
cell count [11, 21]: 7740
cell count [11, 22]: 9570
z-score [14, 23]: -0.352 (inactive)
z-score [14, 24]: 0.482

Cc1[nH]c(C=C2C(=O)Nc3ccccc32)c(C)c1CCC(=O)O
liver cell % of control [13]: 515% and 322% and 191%
parasite % of control [13]: 51% (inactive) and 49.5% (inactive) and 54.8% (inactive)
fold change [11, 19]: 0.955 (inactive)
fold change [11, 20]: 0.799
cell count [11, 21]: 7040
cell count [11, 22]: 7360
z-score [14, 23]: -0.288 (inactive)
z-score [14, 24]: 0.507

CC(Cc1ccc(O)c(O)c1)C(C)Cc1ccc(O)c(O)c1 (centres undefined)
inhibition [2]: -3.14%
score [3]: 0.83
rescue above control [4]: -2.86
cytochrome c release ratio [5]: 3.11
inhibition of aggregation [6]: -17%
normalised LDH release [15]: 0.415
glutamate uptake change [7]: 67.2%
aggregation suppression score [9]: 0.665
fold change [11, 19]: 1.04 (inactive)
fold change [11, 20]: 1.01
cell count [11, 21]: 5990
cell count [11, 22]: 5750

Nc1ncn(C2O[C@H](CO)[C@@H](O)[C@H]2O)c(=O)n1 (some centres undefined)
parasite load remaining [10]: 151% (inactive)
viability [10]: 108%
fold change [11, 19]: 0.664 (active)
fold change [11, 20]: 1.38
cell count [11, 21]: 2060
cell count [11, 22]: 3100
z-score [14, 23]: -0.101 (inactive)
z-score [14, 24]: 0.0147

CC1(C)S[C@@H]2[C@H](NC(=O)[C@H](NC(=O)N3CCNC3=O)c3ccccc3)C(=O)N2C1C(=O)O (some centres undefined)
inhibition [2]: 10.9%
score [3]: 1.31
rescue above control [4]: -2.48
cytochrome c release ratio [5]: 1.14
inhibition of aggregation [6]: 54.5%
glutamate uptake change [7]: 7.74%
inclusion score [8]: 2
aggregation suppression score [9]: 1.29
survival [16]: 4.75 (inactive)
parasite load remaining [10]: 188% (inactive) and 42.9% (inactive)
viability [10]: 87.9% and 114%
fold change [11, 19]: 0.882 (inactive)
fold change [11, 20]: 3.93
cell count [11, 21]: 12000
cell count [11, 22]: 13600

O=C1NC(=O)C(=Cc2ccc(-c3ccc(F)cc3O)o2)S1
liver cell % of control [13]: 115% and 104% and 93.4%
parasite % of control [13]: 1.06% (inactive) and 3.29% (inactive) and 2.91% (inactive)
fold change [11, 19]: 0.91 (inactive)
fold change [11, 20]: 0.626
cell count [11, 21]: 8670
cell count [11, 22]: 9530
z-score [14, 23]: -0.351 (inactive)
z-score [14, 24]: -0.0319

COc1ccc(-c2ccc3c(N4CCOCC4)nc(N4CC(C)OC(C)C4)nc3n2)cc1CO (centres undefined)
liver cell % of control [13]: 228% and 225% and 144%
parasite % of control [13]: 168% (inactive) and 180% (inactive) and 510% (inactive)
fold change [11, 19]: 1.04 (inactive)
fold change [11, 20]: 0.95
cell count [11, 21]: 2720
cell count [11, 22]: 2620
z-score [14, 23]: 3.15 (active)
z-score [14, 24]: -0.466

Cc1ccc([N+](=O)[O-])cc1S(=O)(=O)N(C)N=Cc1cnc2ccc(Br)cn12
liver cell % of control [13]: 52.2% and 52.1% and 55.5%
parasite % of control [13]: 4.51% (inactive) and 2.82% (inactive) and 2.1% (active)
fold change [11, 19]: 0.935 (inactive)
fold change [11, 20]: 0.896
cell count [11, 21]: 837
cell count [11, 22]: 896
z-score [14, 23]: -0.394 (inactive)
z-score [14, 24]: -2.82

Cc1cc(Nc2nc(NC(C)c3ccc(F)cc3)c(C#N)cc2F)n[nH]1 (centres undefined)
liver cell % of control [13]: 55.1% and 77.3% and 95.6%
parasite % of control [13]: 1.2% (inactive) and 12.7% (inactive) and 40% (inactive)
fold change [11, 19]: 1.16 (inactive)
fold change [11, 20]: 0.511
cell count [11, 21]: 1300
cell count [11, 22]: 1120
z-score [14, 23]: 2.18 (active)
z-score [14, 24]: -3.18

C[C@]1(OC(=O)/C=C/c2ccccc2)C[C@@H](O)[C@]2(O)C=CO[C@@H](O[C@@H]3O[C@H](CO)[C@@H](O)[C@H](O)[C@H]3O)[C@@H]21
parasite load remaining [10]: 121% (inactive)
viability [10]: 74.8%
fold change [11, 19]: 0.943 (inactive)
fold change [11, 20]: 0.61
cell count [11, 21]: 9240
cell count [11, 22]: 9800
luciferase signal [17]: 28 AU (inactive)

Cn1nnnc1SCC1=C(C(=O)O)N2C(=O)[C@@H](NC(=O)[C@H](O)c3ccccc3)[C@H]2SC1
survival [16]: 7.33 (inactive)
parasite load remaining [10]: 73.2% (inactive)
viability [10]: 97.6%
fold change [11, 19]: 0.871 (inactive)
fold change [11, 20]: 1.18
cell count [11, 21]: 9300
cell count [11, 22]: 10700
remaining NAD [18]: 10 nM (inactive)
luciferase signal [17]: 36 AU (inactive)

O=[N+]([O-])OCC(CO[N+](=O)[O-])O[N+](=O)[O-]
parasite load remaining [10]: 15.2% (inactive)
viability [10]: 94.3%
fold change [11, 19]: 0.846 (inactive)
fold change [11, 20]: 4.5
cell count [11, 21]: 10800
cell count [11, 22]: 12700
remaining NAD [18]: 10 nM (inactive)

COC(C(=O)N1Cc2[nH]nc(NC(=O)c3ccc(N4CCN(C)CC4)cc3)c2C1)c1ccccc1 (centres undefined)
liver cell % of control [13]: 82.1% and 96.2% and 98.6%
parasite % of control [13]: 40.2% (inactive) and 56.3% (inactive) and 75.4% (inactive)
fold change [11, 19]: 1.01 (inactive)
fold change [11, 20]: 0.994
cell count [11, 21]: 1850
cell count [11, 22]: 1820
z-score [14, 23]: 1.1 (inactive)
z-score [14, 24]: -2.53
